Results from PubChem BioAssay AID485364 (National Center for Advancing Translational Sciences (NCATS), 2010).
Screen size: about 360,000 compounds; about 11,000 (3.1%) were called active. About 4% were inconclusive and are not listed. Calls come from the whole dose curve; as a rule, active = well fitted inhibition curve with a large enough effect; inconclusive = small, poorly fitted or top-dose-only effect; inactive = no such curve, though single readings can be large or run the other way. For the sample, actives were picked, then their nearest neighbours and some compounds at random.

Each compound was assayed against Schistosoma mansoni thioredoxin glutathione reductase (TGR) (UniProt Q962Y6) (assay: qHTS Assay for the Inhibitors of Schistosoma Mansoni Peroxiredoxins). Settings: purified TGR, DTNB reduction, TNB absorbance 405 nm; series mostly up to 114 µM; activity change, negative = inhibition: at the top concentration.
In short: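 TGR 20 nM + NADPH 100 uM (dispensed conc.), cpd preinc 15 min RT; start with NADPH (500 uM addition) then DTNB (15 mM addition). Kinetic TNB absorbance, 405 nm filter. Four-parameter Hill fit across titration.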
% is set by controls: 0 for no effect and ±100 for the full control effect; potency is the fitted concentration of half-maximal effect.
Note: nearly all actives have a fitted effect of over 60% in size.

| Structure (SMILES) | activity change, negative = inhibition | Potency |
| --- | --- | --- |
| Cc1cccc(C)c1NC(=O)CSc1nc2c([nH]1)c(=O)n(C)c(=O)n2C | 0.969% (inactive) |  |
| CCOC(=O)COc1nc(C)cc(C(F)(F)F)c1C#N | 18% (inactive) |  |
| Cc1ccc(-c2nc3ccccn3c2Nc2c(C)cccc2C)o1 | -13.2% (inactive) |  |
| CC(=O)c1cc(-c2ccccc2)[nH]c1N1CCCC1 |  | 50.1 µM (active) |
| CC(=O)Oc1cc2c(C(=O)NCCN3CCOCC3)c(C)oc2c2ccccc12 |  | 25.1 µM (active) |
| CC(=O)OC1=C(C(C)=O)N(Cc2ccccc2)S(=O)(=O)c2ccccc21 | -20.4% (inactive) |  |
| COc1cc(CN(C(=O)c2ccccc2Br)c2ccccn2)cc(OC)c1OC | -0.508% (inactive) |  |
| CCOc1ccc(Nc2nc3c(S(=O)(=O)c4cccc(Cl)c4)nnn3c3ccsc23)cc1 | 0.289% (inactive) |  |
| COc1ccc(-c2nc(CS(=O)(=O)CC(=O)NCc3cccc(Br)c3)c(C)o2)cc1 | -14.1% (inactive) |  |
| O=C(O)c1ccccc1NC(=O)c1ccccc1-c1ccccc1C(=O)O | -11.9% (inactive) |  |
| O=C(CNC(=O)c1ccccc1)NCC(=O)OCC(=O)c1ccccc1 | 14.6% (inactive) |  |
| Oc1ccccc1-c1nc(/C=C/c2ccc(F)cc2)no1 | 0.232% (inactive) |  |
| O=C(NCc1ccccn1)c1ccc2nc(-c3ccco3)c(-c3ccco3)nc2c1 |  | 0.891 µM (active) |
| CC(/C=N/NC(=O)c1cc(-c2ccc3ccccc3c2)n[nH]1)=C\c1ccco1 | -18.4% (inactive) |  |
| Cc1ccc(C(=O)N/N=C\c2cc(Br)c(Br)o2)cn1 |  | 22.4 µM (active) |
| O=C(NC1CCCCCC1)c1cccnc1Sc1ccc(Cl)cc1 | -3.38% (inactive) |  |
| COc1ccc(CNc2nc(-c3ccccc3)nn2C(=O)c2ccccc2OC)cc1 | 21.4% (inactive) |  |
| COc1cccc(S(=O)(=O)NCc2ccc(C(=O)NCc3ccccn3)cc2)c1 | -21.9% (inactive) |  |
| Cc1ccc(NC(=O)CCCNC(=O)c2ccc(Cl)cc2)cc1S(=O)(=O)N1CCCCC1 | -0.386% (inactive) |  |
| COc1cc(C)cc(CN2CCC(Cc3ccccc3)CC2)c1O | -35% (inactive) |  |
| CC(=O)Nc1ccc(NC(=O)CSc2nnc3c4cc(Br)ccc4n(C)c3n2)cc1 | 0.416% (inactive) |  |
| CC(CCO)Nc1nc2c([nH]1)c(=O)n(C)c(=O)n2C (stereo not given) | -6.03% (inactive) |  |
| Cc1nnc2n1N=C(c1ccccc1)CS2 |  | 39.8 µM (active) |
| COc1ccc(CCNC(=O)C(=O)NCC2CCCN2S(=O)(=O)c2cccs2)cc1OC (stereo not given) | -10.8% (inactive) |  |
| Cc1ccc(NC(=O)O/N=C/c2cccc([N+](=O)[O-])c2)cc1 | 0.0354% (inactive) |  |

| Structure (SMILES) | activity change, negative = inhibition | Potency |
| --- | --- | --- |
| O=C(Nc1ccc2c(c1)OCO2)c1cc(-c2cccc(Cl)c2)on1 | 6.06% (inactive) |  |
| CCc1ccc(NC(=O)CSc2nc3c([nH]c4ccccc43)c(=O)n2-c2cccc(OC)c2)cc1 | 7.94% (inactive) |  |
| CCN(CC)c1ccc(NC(=O)CN2C(=O)c3cccnc3Oc3ccc(Cl)cc32)c(C)c1 | 3.43% (inactive) |  |
| O=C(/C=C/c1ccc([N+](=O)[O-])o1)NNC(=O)c1ccc(F)cc1 |  | 11.2 µM (active) |
| CCC(C)n1c(-c2cc(OC)c(OC)c(OC)c2)nc2nc3ccccc3nc21 (stereo not given) | 7.25% (inactive) |  |
| CCOC(=O)C(Cc1ccccc1)NC(=O)CCc1c(C)nc2c(c(C)nn2-c2ccc(C)c(C)c2)c1C (stereo not given) | 5.29% (inactive) |  |
| Cc1onc(-c2c(Cl)cccc2Cl)c1C(=O)c1c[nH]c(C(=O)NC2CC2)c1 | -6.99% (inactive) |  |
| O=C(NCc1cccs1)c1ccc(CS(=O)Cc2ccccc2Cl)o1 (stereo not given) | 2.3% (inactive) |  |
| Cc1cccc(NC(=O)N2CCC(CN3CCc4ccccc4C3)CC2)c1C | 2.98% (inactive) |  |
| CCCCN1C(=O)c2[nH]nc(-c3ccccc3O)c2C1c1cccc(OCc2ccccc2)c1 (stereo not given) | 10.1% (inactive) |  |
| COC(=O)COc1ccc2c(c1C)O/C(=C\c1ccco1)C2=O |  | 10 µM (active) |
| Cc1ccccc1CNC(=O)C(=O)NCC(c1cccs1)S(=O)(=O)c1cccs1 (stereo not given) |  | 25.1 µM (active) |
| Fc1ccc(N2CCN(Cc3ccc4c(c3)OCO4)CC2)cc1 | 8.45% [at 11.4 µM] (inactive) |  |
| CN1c2ccc(C=O)c3c(C=O)ccc(c23)N(C)C1(C)C |  | 35.5 µM (active) |
| CC(=O)N1CC(C)c2scc(C)[n+]2-c2ccccc21 (stereo not given) |  | 1.58 µM (active) |
| Cn1nnnc1SCCCNCc1cccc(OCc2ccc(Cl)cc2)c1 | -0.443% (inactive) |  |
| O=C(O)CCC(=O)N(Cc1cccs1)Cc1cccs1 | -0.146% (inactive) |  |
| CCS(=O)(=O)C1=NSC2=NC(=O)/C(=C\c3ccc(OS(=O)(=O)c4ccccc4)cc3)C(=N)N21 | -6.77% (inactive) |  |
| CC1CCCN(C(=O)c2cc(-c3ccco3)nc3ccccc23)C1 (stereo not given) |  | 31.6 µM (active) |
| CC(C)Cn1c(=O)c2ccccc2n2c(CCC(=O)N3CCN(c4cccc(Cl)c4)CC3)nnc12 | 6.71% (inactive) |  |
| O=C(CCCn1c(=O)c2cccn2c2cccnc21)NCc1ccc(F)cc1 | 5.29% (inactive) |  |
| COc1ccc(-c2cc(C(F)(F)F)n3nc(-c4ccccc4)cc3n2)cc1OC | 1.04% (inactive) |  |
| Cc1ccc(NC(=O)C(=O)NCC(c2cccnc2)N2CCOCC2)cc1 (stereo not given) | 0.205% (inactive) |  |
| COC(=O)c1ccc(/C=C2/C(=O)Oc3ccccc32)cc1 | -5.95% (inactive) |  |
| Cc1c(Cl)cccc1NC(=O)C1CCCN(c2ncnc3onc(C)c23)C1 (stereo not given) | 4.36% (inactive) |  |
